TROY NFkB inh: TROY signaling inhibition. 360,000 tested, 0.98% active. inhibition, % at 10 µM. AID 1347056. Q293 LMP1-TROYcd NF-kB luciferase reporter, 4 h;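 active = compounds whose plate-normalised and pattern-corrected inhibition of the luciferase reporter signal at the single screening dose is 50% or more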
HSP90 refold inh: HSP90 refolding inhibition in rabbit reticulocyte lysate; luciferase refolding luminescence, 3 h; inhibition, % at 5.6 µM; 290,000 tested, 0.91% active; AID 1789;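 active = inhibition above the screen-wide mean plus 3 SD, computed separately per campaign, cut at about 16% in these data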;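 also: inhibitors lower the luminescence because luciferase stays unfolded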
HSF-1 act: increases HSF-1 driven luciferase reporter signal. NIH3T3-HGL HSF-1 luciferase reporter, MG132, 8 h; 100% = twice DMSO control signal. activation, % at 9 µM. 300,000 tested, 1.7% active. AID 504408;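 active = mean replicate activation of at least 50% with a set share of replicates each reaching 50%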
HSF1 inh: HSF1 inhibition; NIH3T3-HGL HSE-luciferase, MG132-induced, luminescence 8 h; hits give low values; 300,000 tested, 0.77% active; activity change, negative = inhibition, % at 7.5 µM (by protocol);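 active = more than half of replicate wells show activity change below -50%, luminescence cut by over half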;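 also: luciferase reports HSF-1 transcriptional activity via heat shock element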
TWEAK-Fn14 inh: inhibitors of TWEAK-Fn14 interaction signaling; TWEAK-stimulated Fn14 reporter cells, luciferase luminescence, 8 h; inhibition, % at 10 µM; 360,000 tested, 2% active; AID 1159606; in the data active = inhibition above about 50%
EBV LMP1 NFkB: inhibitors of Epstein-Barr LMP1-induced NF-kappaB reporter | LMP1-induced NF-kappaB luciferase reporter cells, luminescence | inhibition, % at 12.5 µM | 350,000 tested, 0.69% active; in the data active = inhibition above about 41%
Of the large screens only hits and unclear results are named; the others gave an inactive call. This is a sample that favours compounds with a hit; in the whole collection about 4.7% have one here.

Cc1ccc(C(=O)NC(=S)Nc2ccc(Oc3ccc(Cl)cc3)cc2)cc1	TROY NFkB inh 51
Cc1sc2nc(C)n(/N=C/c3ccc(O)cc3O)c(=O)c2c1C	HSF-1 act 63
Cc1[nH]c2ccccc2c1C(=O)C(=O)NCc1nnnn1-c1ccc(F)cc1	none (no result: HSP90 refold inh, HSF-1 act, HSF1 inh)
CCOC(=O)C1CCN(Cc2cc(Cl)c3ccccc3c2O)CC1	HSF-1 act 97
Cc1ccc[n+](CC(=O)Nc2ccc([N+](=O)[O-])cc2Cl)c1	HSF-1 act 67
c1ccc(-c2noc(-c3cccnc3)n2)nc1	none
OCc1ccccc1-c1nc(NCc2ccccc2)nc2ccsc12	none (no result: HSP90 refold inh, HSF-1 act, HSF1 inh, EBV LMP1 NFkB)
CC1(C(=O)NCc2ccco2)Cc2c(-c3ccccc3)ccnc2O1 (stereo not given)	none (no result: HSP90 refold inh, HSF-1 act, HSF1 inh, EBV LMP1 NFkB)
CCOC(=O)CSc1nnc(NC(=O)c2cc([N+](=O)[O-])cc([N+](=O)[O-])c2)s1	TROY NFkB inh 66, TWEAK-Fn14 inh 85
O=C(CNC(=O)c1cccs1)OCc1ccc(Br)cc1	none
COc1ccccc1CN(C)C(=O)c1ccc(COc2ccccc2)cc1	none
COc1ccc(Cl)cc1C1=NOC2(CCC2)C(=O)N1Cc1cccc(C#N)c1	none (no result: HSP90 refold inh, HSF-1 act, HSF1 inh, EBV LMP1 NFkB)
O=[N+]([O-])c1ccc2c(c1)CO[C@@]21O[C@H](CCO)C[C@H](O)[C@H]1O	none (no result: HSP90 refold inh, HSF-1 act, HSF1 inh, EBV LMP1 NFkB)
O=C(Nc1ccccc1C(F)(F)F)N1CCC(N2CCCCC2)CC1	TWEAK-Fn14 inh 84 (no result: TROY NFkB inh)
O=C(Nc1ncc([N+](=O)[O-])s1)c1cccs1	none
O=C(CCc1nc(-c2ccccc2)no1)NCC1CCCO1 (stereo not given)	EBV LMP1 NFkB 74
COc1cccc(Nc2ncnc3sc(C)cc23)c1	HSF-1 act 69
CC(=O)Nc1cc(-c2ccc(N(C)C)cc2)cn2c(-c3ccc(F)cc3)cnc12	none (no result: HSP90 refold inh, HSF-1 act, HSF1 inh, EBV LMP1 NFkB)
CC1CCN(c2ccc(-c3cccc(NC(=O)c4ccco4)c3)nn2)CC1	TWEAK-Fn14 inh 53 (no result: HSP90 refold inh)
O=C(NCc1ccccc1)c1cc(C2CCCN(S(=O)(=O)c3ccccc3)C2)on1 (stereo not given)	none (no result: HSP90 refold inh, HSF-1 act, HSF1 inh, EBV LMP1 NFkB)
COc1ccc(C(=O)C2CCCN(S(=O)(=O)C(C)C)C2)c(C)c1 (stereo not given)	HSF-1 act 62
CC(C)C(=O)N1CCC(n2nccc2NC(=O)CCOc2ccccc2)CC1	HSF-1 act 54
Cc1ccc(S(=O)(=O)NC(=NCc2ccccc2)c2ccc(F)cc2)cc1	HSF1 inh -77
CC(=O)Nc1ccc(NC(=O)CNC(=O)c2sc3ccccc3c2Cl)cc1	none (no result: HSP90 refold inh)
CC(=O)c1ccc2cc3c(cc2c1)OCO3	none (no result: HSP90 refold inh, HSF-1 act, HSF1 inh)
CCN1CCN(Cc2ccc(NC(=O)c3cc(NC(=O)c4cnnc5ccccc45)cc(OC)c3)cc2C(F)(F)F)CC1	none (no result: HSP90 refold inh)
CC(=O)OCCCNc1cc(Sc2ccc(C)cc2)c2nonc2c1[N+](=O)[O-]	TROY NFkB inh 64, HSF1 inh -80, TWEAK-Fn14 inh 80
COc1ccc(C2NC(=O)NC3=C2CCc2ccccc23)cc1 (stereo not given)	none
CC(C)(C)n1nnnc1C(CCc1ccccc1)N1CCN(C/C=C/c2ccccc2)CC1 (stereo not given)	none (no result: HSP90 refold inh, HSF-1 act, HSF1 inh, EBV LMP1 NFkB)
CC1(C(=O)O)CCCN(C(=O)c2cc3ccccc3s2)C1 (stereo not given)	none (no result: HSP90 refold inh, HSF-1 act, HSF1 inh, EBV LMP1 NFkB)
Cc1cc(Br)c2nc(-c3ccccc3)c(Cc3cccc(Cl)c3)n2c1	none (no result: HSP90 refold inh, HSF-1 act, HSF1 inh, EBV LMP1 NFkB)
OC(c1ccc(F)cc1)c1nc(-c2ccc(F)c(Cl)c2)cs1 (stereo not given)	none (no result: HSP90 refold inh, HSF-1 act, HSF1 inh, EBV LMP1 NFkB)
COc1ccc(Nc2nc(NCc3ccco3)nc(N)c2[N+](=O)[O-])cc1	HSF-1 act 66.4 (no result: EBV LMP1 NFkB)
COc1ccc2cc(C#CC3=CC(=O)C[C@H](c4ccc(F)cc4)C3)ccc2c1	none (no result: HSP90 refold inh, HSF-1 act, HSF1 inh)
O=C(O)C(Cc1ccccc1)N1C(=O)C2C3CCC(C3)C2C1=O (stereo not given)	none (no result: HSP90 refold inh, HSF-1 act, HSF1 inh)
CCOc1ccc(NC(=O)Cn2nnc(C(=O)NCc3ccco3)c2N)cc1	HSF-1 act 56
C/C(CC(=O)Nc1cccc(Cl)c1Cl)=N\NC(=O)C(=O)N1CCCC1	none
O=c1sc(/C=N/Nc2ccccc2)c(Cl)n1Cc1ccccc1	HSF-1 act 149
OCC[C@@H]1C[C@H](O)[C@@H](O)[C@@]2(OCc3cc(C(F)(F)F)ccc32)O1	none (no result: HSP90 refold inh, HSF-1 act, HSF1 inh)
O=C(NCCC1=CCCCC1)NC12CC3CC(CC(C3)C1)C2	TROY NFkB inh 63
Cc1nc(-c2cccc(NC(=O)c3ccc(Br)o3)c2)cs1	none (no result: HSF-1 act, HSF1 inh)
N#C/C(=C\c1ccccn1)c1nc2ccccc2s1	HSF-1 act 83

High-throughput results from PubChem.
